Screens deposited in PubChem BioAssay by National Center for Advancing Translational Sciences (NCATS).
KDM4E inh = qHTS Assay for Inhibitors of Human Jumonji Domain Containing 2E (JMJD2E). Lysine-specific demethylase 4E (Homo sapiens), B2RXH2. JMJD2E catalytic domain, FDH-coupled NADH fluorescence (FDH is formaldehyde dehydrogenase). Potency, µM (series often up to 57.1 µM), hits mostly inhibitors. 230,000 compounds, 1.6% hits; active = well fitted inhibition curve with a large enough effect, not every such curve was filed as active; inconclusive = small, poorly fitted or top-dose-only effect, or another doubt; inactive = no such curve, though single readings can be large or run the other way; note: nearly all actives have a fitted effect of over 50% in size
Target sequence (B2RXH2 1-337 limits assumed): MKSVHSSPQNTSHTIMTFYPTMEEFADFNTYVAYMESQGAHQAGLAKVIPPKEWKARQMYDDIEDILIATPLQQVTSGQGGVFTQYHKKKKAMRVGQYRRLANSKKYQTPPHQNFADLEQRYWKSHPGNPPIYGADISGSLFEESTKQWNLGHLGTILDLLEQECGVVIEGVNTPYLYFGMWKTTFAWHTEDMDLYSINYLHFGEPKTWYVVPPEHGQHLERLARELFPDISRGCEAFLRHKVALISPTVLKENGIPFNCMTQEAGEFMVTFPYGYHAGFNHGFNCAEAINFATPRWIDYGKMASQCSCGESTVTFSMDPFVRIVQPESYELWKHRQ
Tau ThT inhib = qHTS for Inhibitors of Tau Fibril Formation, Thioflavin T Binding; Microtubule-associated protein tau (Homo sapiens), P10636; recombinant tau K18 P301L, heparin-induced fibrillization, ThT fluorescence; Potency, µM (titrated, usually from 57.4 µM), most hits filed as inhibitors; 270,000 compounds, 2.1% hits; AID 1460, 2008; note: nearly all actives have a fitted effect of over 55% in size
Target sequence (P10636 561-689 P618L limits assumed): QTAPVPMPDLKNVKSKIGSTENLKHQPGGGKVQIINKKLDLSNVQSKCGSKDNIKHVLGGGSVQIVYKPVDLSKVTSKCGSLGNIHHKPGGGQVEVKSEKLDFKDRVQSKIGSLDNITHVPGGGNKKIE
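Using a mix of unlabeled (15 uM) and Alexa 594-labeled (0.24 uM) tau K18 P301L, heparin-triggered fibrillization over 6 hr at 37 C was scored by ThT fluorescence.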
Tau FP inhib = qHTS for Inhibitors of Tau Fibril Formation, Fluorescence Polarization | K18 P301L tau heparin fibrillization, Alexa594 FP, 6 h | Potency, µM (top dose mostly 57.7 µM), usual class: inhibitors | 280,000 compounds, 0.39% hits | AID 1468, 2008; note: nearly all actives have a fitted effect of over 55% in size
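Human K18 P301L fragment (15 uM unlabeled plus 0.24 uM Alexa 594-labeled) in 100 mM sodium acetate pH 7 with compound, aggregation induced by 20 uM heparin for 6 hr at 37 C. ThT (30 uM) added for 1 hr, then Alexa 594 FP read.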
TRb-SRC2 inh = qHTS for Inhibitors of the Interaction of Thyroid Hormone Receptor and Steroid Receptor Coregulator 2 | TRbeta-SRC2 peptide binding, fluorescence polarization; receptor liganded with 1 µM T3 | Potency, µM (top dose mostly 106 µM), usual class: inhibitors | 280,000 compounds, 0.065% hits; note: nearly all actives have a fitted effect of over 50% in size
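Each compound concentration gave % activity, normalized to unbound and bound Texas Red SRC2 controls, from polarization read after 5 hr ambient incubation with T3-loaded human TRb LBD.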
Tau fluor cs = Counterscreen qHTS for Inhibitors of Tau Fibril Formation, Fluorescence Polarization. 280,000 compounds, 0.93% hits. tau K18 P301L Alexa594 fluorescence, heparin fibrillization. AID 1463, 2008. Potency, µM (series often up to 57.7 µM); note: nearly all actives have a fitted effect of over 55% in size
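Human tau K18 P301L (15 uM unlabeled, 0.24 uM Alexa 594-labeled) in 100 mM sodium acetate pH 7 with 20 uM heparin, 6 hr at 37 C. ThT 30 uM added, 1 hr ambient; Alexa 594 FP and total fluorescence read at 555/632 nm.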
TR SRC2 fluor cs = Total Fluorescence Counterscreen for Inhibitors of the Interaction of Thyroid Hormone Receptor and Steroid Receptor Coregulator 2 | TRb/SRC2 Texas Red total fluorescence interference | 280,000 compounds, 0.29% hits | Potency, µM (titrated, usually from 106 µM); active = well fitted curve in either direction with a large enough effect; inconclusive = small, poorly fitted or top-dose-only effect
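Human TRβ ligand-binding domain (0.6 uM) and Texas Red SRC2 peptide (20 nM) in Tris buffer with 1 uM T3 and 5% DMSO were incubated with pinned compound for 5 hr at ambient temperature. Total fluorescence was computed as S + 2P (555/632 nm).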
A number is an active result; – = inactive; ? = inconclusive; · = no result given; [ ] = another dose, or the depositor's remark. An excerpt weighted towards active compounds, which were near 3.5% of everything screened. Unless noted, calls come from the whole dose curve; as a rule, active = well fitted curve in the direction sought with a large enough effect; inconclusive = small, poorly fitted or top-dose-only effect, or another doubt; inactive = no such curve, though single readings can be large; an effect the other way counts as inactive or inconclusive.

SMILES	KDM4E inh	Tau ThT inhib	Tau FP inhib	TRb-SRC2 inh	Tau fluor cs	TR SRC2 fluor cs
COc1ccc(S(=O)(=O)Nc2cc(C(C)C)c(O)cc2C)cc1	–	–	–	–	–	–
COc1cc([N+](=O)[O-])cc(/C=N/NC(=O)C(C)Nc2cccc(C)c2)c1O (stereo unspecified)	3.16µM	11.2µM	–	–	–	–
O=C(Nc1cccs1)Nc1cc(C(F)(F)F)ccc1Cl	·	–	–	–	6.3µM[quencher]	–
Cc1ccccc1Nc1nc(-c2sc(NC(=O)c3ccco3)nc2C)cs1	–	?	–	–	?	–
Cc1cc(C=C2C(=O)c3ccccc3C2=O)c(C)n1-c1ccc(C(=O)O)cc1	–	14µM	–	–	–	–
Cc1cccc(N2C(=O)C(Cl)=C(Nc3c(C)n(C)n(-c4ccccc4)c3=O)C2=O)c1C	–	?	?	–	–	–
CC1=NN(c2nc(-c3ccc(C)cc3)cs2)C(=O)C1N=Nc1cccc(O)c1 (stereo unspecified)	–	1.8µM	–	–	?	–
CCc1ccc(C2=CC(c3cccc(Br)c3)n3nnnc3N2)cc1 (stereo unspecified)	·	–	–	–	–	–
COc1ccc(OC)c(C2C(C(C)=O)=C(O)C(=O)N2CCN2CCOCC2)c1 (stereo unspecified)	–	?	–	–	–	–
CN(C(=O)c1ccc2c(c1)N(Cc1cccc(Cl)c1)C(=O)c1ccccc1S2(=O)=O)C1CCCCC1	·	–	–	–	–	–
O=C1c2sc3nc4ccccc4n3c2C(=O)N1c1ccccc1Cl	?	28.2µM	?	–	–	–
COc1ccccc1Nc1c2c(nc3ccc(NC(=O)c4cccc(F)c4)cc13)CCCC2	·	?	–	–	?	–
Nc1ccc(C(=O)OCC(=O)N2CCN(C(=O)c3ccco3)CC2)cc1[N+](=O)[O-]	–	–	–	–	–	0.159µM[quencher]
O=c1c(N=Nc2ccc(O)cc2)c(-c2ccccc2)[nH]n1-c1ccc([N+](=O)[O-])cc1	–	?	–	–	?	–
CN1CC(O)C2=CC(=O)C(=O)C=C21 (stereo unspecified)	·	3.2µM	13µM	–	5.6µM[quencher]	?
Cc1ccc(C2=NN=C(NC(=O)CSc3nncn3C)SC2)cc1	–	22µM	?	–	–	–
COC(=O)/C=C/c1ccc2c(c1)OCO2	?	–	–	–	–	–
Cn1cc(S(=O)(=O)c2cccc(Cl)c2)c(=O)c2cc(F)c(N3CCN(c4ccccc4)CC3)cc21	·	–	–	–	–	158µM[quencher]
CC1=CN2C(=N)/C(=C/c3ccc(Sc4ccc(Cl)cc4)o3)C(=O)N=C2S1	–	13µM	–	–	?	–
Cc1c(C(=O)OCC[N+]2(C)CCCCC2)oc2ccccc12	25µM	–	–	–	–	–
Cc1cccc(NS(=O)(=O)c2ccc3[nH]c4c(c3c2)CCCCCC4)c1	·	–	–	–	11µM[quencher]	–
CCC1(CC)C(=O)C2=C3C1[C@H](C(=O)OC)CC(C(=O)OC)C[C@H]3n1c(=O)n(-c3ccccc3)c(=O)n1[C@H]2C (stereo partly specified)	·	·	·	?	·	44.7µM[fluorescent]
COc1ccc(NC(=O)Nc2cccs2)cc1Cl	?	?	?	–	10µM[quencher]	–
O=C(CN1CCOCC1)Nc1ccc2c(c1)OCO2	–	–	–	–	–	–
CC(CC(=O)O)Nc1ccccc1O (stereo unspecified)	20µM	?	–	–	–	–
SMILES	KDM4E inh	Tau ThT inhib	Tau FP inhib	TRb-SRC2 inh	Tau fluor cs	TR SRC2 fluor cs
CCCC1(C(=O)OCC)NC(c2ccc(O)cc2)C2C(=O)N(c3ccc4c(c3)OCCO4)C(=O)C21 (stereo unspecified)	–	–	–	–	–	–
Sc1oc(-c2ccccc2)cc1C=Nc1ccccc1	–	8.9µM	–	–	18µM[quencher]	–
Cc1ccc(-c2cc(C(=O)NC3=NCCS3)c3cc(Br)ccc3n2)o1	8.9µM	?	–	–	?	–
O=C1CCC(=O)N1CCSC(=S)N1CCOCC1	–	–	–	–	–	–
O=C(COC(=O)CNC(=O)c1ccccc1Cl)Nc1ncc(C(F)(F)F)cc1Cl	–	–	–	–	–	–
CCN(CC)C(=O)Cn1cc(SCC(=O)Nc2cccc(C)c2)c2ccccc21	·	–	–	–	–	–
CNc1ccccc(C(=O)/C=C/c2ccccc2OC)c1=O	?	16µM	?	–	?	–
Cc1ccc(NC(=O)c2ccc(NCCN)c([N+](=O)[O-])c2)cc1	–	14.1µM	–	–	–	–
C[C@H](Nc1ncnc2sc3c(c12)CCC3)C(=O)O	–	–	–	–	–	–
CCc1cccc(NC(=O)Cn2c(=O)n(Cc3ccccc3)c(=O)c3c(C)c(C(=O)N(C)C)sc32)c1	·	–	–	–	–	–
O=c1c2ccccc2nc(/C=C/c2ccc(O)cc2)n1CCc1ccccc1	?	–	?	–	?	–
Cc1cc(O)c(-c2ccnc3cc(-c4ccccc4)nn23)cc1Cl	·	–	?	–	?	11µM[quencher]
Cc1nc2c(-c3ccc(Cl)cc3)c(C)[nH]n2c(=O)c1Cc1ccccc1	32µM	–	–	–	–	–
CC(=O)c1ccc(NC(=O)CCc2c(C)nc3ncnn3c2C)cc1	–	?	–	–	–	–
Cc1ccc(C(c2cccc(Br)c2)c2c(C)[nH]c3ccccc23)s1 (stereo unspecified)	·	?	?	–	5.6µM[quencher]	–
COc1ccccc1/C=N/NC(=O)c1ccc(NC(=O)c2cccc([N+](=O)[O-])c2)cc1	–	?	–	–	–	–
COc1ccccc1CNC(=O)c1cc2c(s1)-c1ccc(Cl)cc1SC2	·	–	–	–	–	–
COc1cc(/C=N/N=C/c2cc(OC)c(O)c(OC)c2)cc(OC)c1O	–	?	–	–	–	–
O=C(O)c1ccc(/C=N\Nc2ccc(S(=O)(=O)N3CCOCC3)cc2[N+](=O)[O-])cc1	–	?	–	–	–	–
Cc1c(N2C(=O)/C(=C\c3ccc(N(C)C)cc3)N(C)C2=S)c(=O)n(-c2ccccc2)n1C	–	14µM	–	–	–	–
CCOC(=O)c1ccc(Nc2cc(C)nc(-c3ccccc3O)n2)cc1	–	?	10µM	–	?	–
CC(/C=C1\SC(=S)N(NS(=O)(=O)c2ccc(C)cc2)C1=O)=C\c1ccccc1	–	11µM	?	–	–	–
